Reference: PubChem BioAssay (EPA / NIEHS)
The source made the active and inactive calls. How the source made its calls: active means hit-call score of the fitted dose curve at least 0.9, where 1 is the maximum; inactive means score below 0.9.

experiment: APR_HepG2_MitoMembPot_72hr: Apredica 72-hour HepG2 Assay for Mitochondrial Membrane Potential (AID 2282917); conditions: imaging, actives raise or lower the signal
Procedure: APR_HepG2_72hr is a cell-based, multiplexed-readout assay that uses HepG2, a human liver cell line, with measurements taken at 72 hours after chemical dosing in a 384-well plate.APR_HepG2_MitoMembPot_72hr is one of 10 assay component(s) measured or calculated from the APR_HepG2_72hr assay. It is designed to make measurements of dye binding, a form of membrane potential reporter, as detected with fluorescence intensity signals by HCS Fluorescent Imaging technology.Data from the assay component APR_HepG2_MitoMembPot_72hr was analyzed into 1 assay endpoint. This assay endpoint, APR_HepG2_MitoMembPot_72hr, was analyzed with bidirectional fitting relative to DMSO as the negative control and baseline of activity. Using a type of membrane potential reporter, gain or loss-of-signal activity can be used to understand changes in the signaling. Furthermore, this assay endpoint can be referred to as a primary readout, because this assay has produced multiple assay endpoints where this one serves a signaling function. To generalize the intended target to other relatable targets, this assay endpoint is annotated to the cell morphology intended target family, where the subfamily is organelle conformation.
Cells were treated with dimethyl sulfoxide (DMSO) as a solvent control at a final concentration of 0.5% v/v or with compounds in DMSO with a resulting final DMSO concentration of 0.5% v/v. Compound treatment was done at concentrations of 0.39, 0.78, 1.56, 3.12, 6.24, 12.5, 25, 50, 100, and 200 uM in duplicate on each plate. Cells were treated with compounds for 1, 24, or 72 hr. Carbonyl […] m-chloro-phenylhydrazone (CCCP) and taxol were used as positive controls for mitochondrial function and cytoskeletal stability, respectively; DMSO served as the negative control for this experiment. Cells were fixed by the direct addition of 50 uL formaldehyde in Hank's Balanced Salt Solution (HBSS) to a final concentration of 3.7%. After incubation in the fixation medium for 30 min at room temperature (293-298 K), cells were rinsed twice with HBSS and treated with cell permeabilization buffer (16 uL of 0.5% Triton X-100) for 10 min at room temperature (293-298 K) before labeling. For mitochondrial membrane potential and mitochondrial measurements, pre-fixed cells were incubated with 50 uL of MitoTracker Red CMXRos (Invitrogen) at a concentration of 250 nM for 30 min before fixation. In the remaining cases, post-fixed cells were labeled by incubation with a multiplexed mixture of primary antibodies in HBSS for 60 min at room temperature (293-298 K) to detect immunoreactivity of c-Jun (1:500), phospho-histone H3 (1:100), phospho-histone H2A.x (1:200), p53 (1:400), alpha-tubulin (1:200) and Hoechst 33342 (2 ug/mL). Cells were labeled for multiplexed imaging on two separate plates: a) Hoechst 33342, MitoTracker Red, phospho-histone H3, and alpha-tubulin, and b) Hoechst 33342, phospho-histone H2A.x, and c-Jun. A final rinse with HBSS (50 uL) was performed before analysis. The primary and secondary antibodies for the proteins were phospho-histone H3 (rabbit anti-phospho-histone H3 and FITC-donkey anti-rabbit IgG), phospho-histone H2A.x (mouse anti-phospho-histone H2A.x and FITC-donkey anti-mouse IgG), c-Jun (rabbit anti-phospho-c-Jun and Cy3-donkey anti-rabbit IgG), p53 (sheep anti-p53 and Cy5-donkey anti-sheep IgG), alpha-tubulin (mouse anti-alpha-tubulin and Cy5-donkey anti-mouse IgG). These antibodies are available as the CellCiphr HepG2 assay kit (Millipore).Digital images of each well were captured using a Cellomics ArrayScan VTI (Thermo Scientific Cellomics) (0.8 NA objective, 0.63x optical coupler, and XF-93 filter set) at 20x magnification. The images were acquired using the autofocus feature of the ArrayScan instrument, which entails the following steps. First, the camera focuses on channel 1 (Hoechst 33342), where nuclei are identified. Second, a Z offset of 1 um is used for capturing mitochondria (MitoTracker Red). […]

Compound | AC50 | outcome
Cc1[nH]nc2c1N=C(c1ccccc1Cl)c1cc([N+](=O)[O-])ccc1N2 | 0.432 µM (active) | –
O=C1NS(=O)(=O)c2ccccc21 | – | inactive
CCCCCCCCCCCCCCC | – | inactive
CS(=O)(=O)c1ccc([C@@H](CC2CCCC2)C(=O)Nc2cnccn2)cc1Cl | – | inactive
N=C(N)c1ccc(OCCCCCOc2ccc(C(=N)N)cc2)cc1 | – | inactive
CCCCCCCCCCCCOS(=O)(=O)O | – | inactive
CC(=O)Nc1ccc(O)cc1 | – | inactive
CCCCc1oc2ccccc2c1C(=O)c1cc(I)c(OCCN(CC)CC)c(I)c1 | – | inactive
CN(Cc1cnc2nc(N)nc(N)c2n1)c1ccc(C(=O)N[C@@H](CCC(=O)O)C(=O)O)cc1 | 19.8 µM (active) | –
O=C(c1ccccc1)c1ccccc1 | – | inactive
CN(C)CCOC(c1ccccc1)c1ccccc1 | – | inactive
CCCCC=O | – | inactive
O=C(CCCN1CCC(O)(c2ccc(Cl)cc2)CC1)c1ccc(F)cc1 | 51.7 µM (active) | –
